Source: PubChem BioAssay AID504339 (National Center for Advancing Translational Sciences (NCATS), 2011)
About 17,000 (4.4%) of roughly 390,000 compounds were called active. Not shown: some 8% with an inconclusive outcome. This is one part of a sample in which actives are shown more often than they occur. A number with no mark means an inactive call. The call rests on the fitted dose curve; in most records, active means well fitted inhibition curve with a large enough effect; inconclusive means small, poorly fitted or top-dose-only effect; inactive means no such curve, though single readings can be large or run the other way.

These molecules were tested against Lysine-specific demethylase 4A (Homo sapiens) (UniProt O75164) (assay: qHTS Assay for Inhibitors of JMJD2A-Tudor Domain). Conditions: AlphaScreen JMJD2A-Tudor / H3K4me3 peptide binding; series mostly up to 114 µM; activity change, negative = inhibition: at the top concentration.
Sequence of Lysine-specific demethylase 4A (Homo sapiens) (O75164 whole entry, looked up, the tested form may be a part): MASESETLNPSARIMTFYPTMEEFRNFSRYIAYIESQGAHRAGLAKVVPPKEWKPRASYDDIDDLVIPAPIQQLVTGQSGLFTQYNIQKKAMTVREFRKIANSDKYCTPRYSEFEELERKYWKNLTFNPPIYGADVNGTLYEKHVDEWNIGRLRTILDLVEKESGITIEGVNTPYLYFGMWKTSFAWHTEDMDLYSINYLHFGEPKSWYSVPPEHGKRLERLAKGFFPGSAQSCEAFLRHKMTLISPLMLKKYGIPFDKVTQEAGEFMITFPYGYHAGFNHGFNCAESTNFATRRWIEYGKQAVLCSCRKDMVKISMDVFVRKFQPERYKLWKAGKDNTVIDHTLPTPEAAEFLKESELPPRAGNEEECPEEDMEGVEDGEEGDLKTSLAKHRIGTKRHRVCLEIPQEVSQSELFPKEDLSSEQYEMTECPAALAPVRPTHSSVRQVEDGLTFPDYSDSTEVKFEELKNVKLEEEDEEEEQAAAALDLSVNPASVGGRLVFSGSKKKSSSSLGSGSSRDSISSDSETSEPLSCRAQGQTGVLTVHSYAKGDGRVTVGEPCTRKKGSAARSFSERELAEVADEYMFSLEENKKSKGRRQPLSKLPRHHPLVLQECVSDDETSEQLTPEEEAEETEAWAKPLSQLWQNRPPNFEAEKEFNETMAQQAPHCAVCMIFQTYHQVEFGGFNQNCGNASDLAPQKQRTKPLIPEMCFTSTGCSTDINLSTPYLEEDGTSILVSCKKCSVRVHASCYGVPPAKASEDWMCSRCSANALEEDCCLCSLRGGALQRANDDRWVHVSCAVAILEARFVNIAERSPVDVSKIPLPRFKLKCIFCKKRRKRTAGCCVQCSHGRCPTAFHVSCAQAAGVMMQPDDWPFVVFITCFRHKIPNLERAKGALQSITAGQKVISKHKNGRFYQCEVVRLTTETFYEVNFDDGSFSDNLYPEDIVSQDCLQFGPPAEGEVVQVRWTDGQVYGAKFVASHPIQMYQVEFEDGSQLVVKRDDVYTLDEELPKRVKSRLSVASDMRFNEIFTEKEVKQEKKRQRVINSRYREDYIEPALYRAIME
Source text: JMJD2A is a jumonji-domain-containing lysine demethylase that uses Fe(II) together with 2-OG to effect oxidative demethylation of histones. Methylation is one of many […] modification that affect epigenetic transcription. […] It is proposed that the functions of JmjD2A binding to the histones, is to maintain marks after they are installed and to spread the modifications by […], establishing a self-propagating cycle for rapid methylation over a large area of chromatin. […] Thus, small molecule targeting of the JMJD2A-tudor domain interaction with its target methylhistone mark is expected to enable sophisticated experiments probing the fine regulatory pathways leading to selective demethylation of a given methyllysine locus based on the methylation state of adjacent histone marks. A quantitative high throughput AlphaScreen has been developed to identify small molecule inhibitors based on a protocol published by NCGC and SGC [4].
Although AlphaScreen has significant advantages with its utility in a variety of epigenetic target assays, the primary screening data provided in this deposition should be used with caution due to the prevalence of screening artifacts. The top compound concentration tested was high (>100uM) in this assay, which increases number of actives and potential artifacts. An AlphaScreen counterscreen is highly recommended to be run against any putative actives to eliminate non-specific artifacts. Alternatively, one can use other AlphaScreen assays in PubChem to filter out promiscuous hits.
[1] Lee, J. et al. Distinct binding modes specify the recognition of methylated histone H3K4 and H4K20 by JMJD2A-tudor. Nat Struct Mol Biol. 15(1); 109-11. 2008. PMID: 18084306
[2] Yasgar, et al. Compound Management for Quantitative High-Throughput Screening. JALA. 2008 Apr;13(2):79-89. PMID: 18496600
[3] Inglese, et al. Quantitative high-throughput screening: a titration-based approach that efficiently identifies biological activities in large chemical libraries. Proc Natl Acad Sci. 1;103(31):11473-8. 2006. PMID: 16864780
[4] Quinn et al. A homogeneous method for investigation of methyl-dependent protein-protein interactions in epigenetics. Nucleic Acids Res., 38(2):e11. 2010. PMID: […]
[5] Baell,Holloway. New substructure filters for removal of pan assay interference compounds (PAINS) from screening libraries and for their exclusion in bioassays. J Med Chem. 53(7):2719-40. 2010. PMID: 20131845
NIH Molecular Libraries Probe Production Network [MLPCN]
NIH Chemical Genomics Center [NCGC]
Structural Genomics Consortium (SGC)
To each well of a 1,536w plate, 2ul of JMJD2A-Tudor (final 100nM) and 1ul biotinylated histone peptide methylated at Lys4 [b-H3(1-18)K4me3] (final 50nM) were added in 1x PBS buffer, pH 7.4, containing 0.01% Tween-20, using a nanoliter dispenser. Formation of a protein-peptide complex proceeded at room temperature for 30 min. A Kalypsys pin-tool transferred 23nl of library compound solution in DMSO to each well. Following a 30 min incubation of the protein-peptide complex with compounds at room temperature, a mixture of 40 µg/mL each streptavidin-coated donor and nickel chelate acceptor AlphaScreen beads (final 10 µg/mL) was added in a 1ul dispense for a final volume of 4ul, followed by a brief centrifugation (1000 rpm, 1 min). Plates were incubated protected from the light for 20 min at room temperature. Microplates were then read on an EnVision multilabel plate reader using the 1,536 plate HTS AlphaScreen aperture (excitation time 80 ms, measurement time 240 ms).
Further: nearly all actives have a fitted effect of over 50% in size.
On the % scale 0 is the no-effect control and ±100 the full control effect; potency means the concentration at half of the fitted maximal effect.

Structure (SMILES) | activity change, negative = inhibition | Potency
CCOc1cc(/C=N/Nc2cc(C)nc3ccc(C)cc23)ccc1O | -3.74% | 
CCOC(=O)c1c(NC(=O)Cc2coc3ccc(CC)cc23)sc2c1CCC2 | 5.56% | 
c1ccc2c(CNn3cnnc3)cccc2c1 | 0% [at 11.4 µM] | 
Cc1ccc2nc(COc3cccc(NC(=O)Nc4ccc(C)c(Cl)c4)c3)cc(=O)n2c1 | -19.2% | 
Oc1ccc(/C=N/N(Cc2ccccc2)c2ccccc2)cc1 |  | 44.7 µM (active)
CCOc1ccc(N(CC)C(=O)C2CCN(S(=O)(=O)c3cccc4nonc34)CC2)cc1 | -12.3% | 
CCCCNC(=O)Cn1c(SCc2cccc(Cl)c2)nc2ccncc21 | -1.54% [at 57.1 µM] | 
CCC(=O)N1N=C(c2ccc(OC)cc2)CC1c1cn(-c2ccccc2)nc1-c1cccs1 (stereo not drawn) | -8.58% | 
C#CCOCCOCCOCCNc1nc(N2CCN(C(=O)C([C@@H](C)O)n3cc([C@@H](N)CCCCN)nn3)CC2)nc(N2CCN(C(=O)[C@H](CCCCN)n3cc(CN)nn3)CC2)n1 (stereo partly drawn) |  | 79.4 µM (active)
CCOC(=O)c1ccc(NC(=O)c2ncn(-c3ccccc3)n2)cc1 | -1.37% | 
COCCCNC(=O)c1ccc2c(c1)ncn2-c1ccccc1OC | 14.4% | 
COc1ccc(NC(=O)CCCN2C(=O)CCn3nc(-c4cn(C)c5ccccc45)cc32)cc1OC | -33.5% | 
CCCC(=O)Nc1cc2nn(-c3ccccc3)nc2cc1C | 1.96% | 
CC(CCCc1ccccc1)NC(=O)c1nn(-c2ccc(Cl)cc2)nc1CO (stereo not drawn) | -3.77% | 
CCc1cccc(NC(=O)c2cc(-c3ccccc3)n[nH]2)c1 | -2.76% | 
COc1ccc(-c2nn(CC(=O)Nc3ccccc3F)c3c2cnc2ccc(F)cc23)cc1 | -7.67% | 
CCn1cc2nc(SCc3ccccc3Cl)n(CCc3ccccc3)c(=O)c2n1 | -12.3% | 
Cc1ccc(Cl)cc1-n1ncc2c(N3CCC(C(N)=O)CC3)ncnc21 | -7.65% | 
Cc1ccc2nc(-c3ccc(C)c(NC(=O)Cc4ccccc4)c3)oc2c1 | -4.58% | 
Cc1ccc(CCNC(=O)C2CCN(c3nnc(-n4cccc4CNc4ccc(C)cc4)s3)CC2)cc1 | -31.3% | 
Cc1cc(C)c2oc(C(=O)Nc3ccc(S(=O)(=O)N4CCCCCC4)cc3)cc(=O)c2c1 | -16.3% | 
O=C(c1cccc(Br)c1)N1CCN(Cc2cc(=O)n3nc(-c4ccccc4)sc3n2)CC1 | -10.7% | 
O=C(CC1SC(N2CCOCC2)=NC1=O)Nc1ccccc1F (stereo not drawn) | -19% | 

Structure (SMILES) | activity change, negative = inhibition | Potency
CCCn1c2ccccc2c2cnn(CC(=O)N3CCCC(C(=O)OCC)C3)c(=O)c21 (stereo not drawn) |  | 79.4 µM (active)
COc1ccccc1CNC(=O)C(=O)NCC(c1ccco1)S(=O)(=O)c1ccc(F)cc1 (stereo not drawn) | -5.52% | 
COc1ccc(-c2nc(CN3CCN(c4ncccn4)CC3)c(C)o2)cc1C | -29.1% | 
CCOCCCNC(=O)c1ccc2nc(CCc3ccccc3)oc2c1 | -25.6% | 
NC(=O)c1c(Nc2nc3c(F)cccc3s2)sc2c1CCCC2 | -32.5% | 
C/C(=N\NC(=O)c1ccccc1F)c1ccccn1 |  | 35.5 µM (active)
Cc1ccccc1OCC(=O)Nc1c(C(=O)Nc2ccccc2F)oc2ccccc12 | -2.65% | 
COc1cccc(C(=O)Nc2ccc(-c3cc(C(F)(F)F)nn3-c3ccccc3)cc2)c1 | 0% | 
CCc1ccc(S(=O)(=O)Nc2ccc(C)c(NS(C)(=O)=O)c2)cc1 | 8.31% | 
Cn1ccc(=Nc2ccc(NC(=O)c3ccc(N=c4ccn(C)c5ccc([N+](=O)[O-])cc45)cc3)cc2)cc1 |  | 56.2 µM (active)
CC(C)c1cc(N=O)cc(C(C)C)c1O | -24.3% | 
CN(C)/C=C1/Nc2ccccc2C1=O |  | 50.1 µM (active)
CCOC(=O)C1CCCN(C(=O)Cn2ncc3c(C)n(Cc4ccc(F)cc4)c(C)c3c2=O)C1 (stereo not drawn) | -21.8% | 
CC1CCCN(S(=O)(=O)c2ccc(C(=O)Nc3nnc(-c4ccncc4)o3)cc2)C1 (stereo not drawn) | -35.7% | 
COc1ccc(-c2onc(C)c2C)cc1S(=O)(=O)NCC1CCN(Cc2cccc(F)c2)CC1 | -17.2% | 
CC1Cc2cc(/C(O)=C3\C(=O)C(=O)N(Cc4cccnc4)C3c3ccccc3F)ccc2O1 (stereo not drawn) | -12.8% | 
O=C(CCc1cn(Cc2ccc(F)cc2)c2ccccc12)NC1CCCCC1 | -12.8% | 
Cc1ccc(CSc2nc3cccnc3n2Cc2ccc(C(=O)NC3CC3)cc2)cc1 | -11.6% | 
COc1ccc(OCC(=O)OCCN(C)C)cc1 | 1.03% | 
CCOC(=O)c1ccc(NC(=O)C2CC(=O)NC(=Nc3ccc(C)c(C)c3)S2)cc1 (stereo not drawn) | -19.7% | 
O=C1COc2c1ccc(O)c2O |  | 5.62 µM (active)
COc1cc(/C=C/C(=O)OCC(=O)NC(=O)NCc2ccccc2)ccc1OCC#N | -14.3% | 
CC(C)Cn1c(C2CC(=O)N(c3ccccc3Cl)C2)nc2ccccc21 (stereo not drawn) | -2.01% | 

Structure (SMILES) | activity change, negative = inhibition | Potency
O=C(NCCCN1CCOCC1)c1ccc2c(c1)N(Cc1cccc(F)c1)C(=O)c1ccccc1S2 | 0.389% | 
COc1ccc(CCNC(=O)COC(=O)c2cc(=O)c3ccccc3o2)cc1 | 5.23% | 
Cc1n[nH]c(=S)n1/N=C/c1ccc(Br)o1 |  | 7.94 µM (active)
COc1ccc(NC(=O)CCNS(=O)(=O)c2ccc3c(c2)CCCC(=O)N3)cc1Cl | 2.27% | 
OCc1cnc(SCc2ccc(F)cc2)n1Cc1ccc(F)cc1 | -28.4% | 
O=C(O)/C(=C/c1cccnc1)NC(=O)c1ccccc1 | -6.62% | 
CCOC(=O)C1(CCOc2ccccc2)CCN(Cc2ccc(C#CCCO)cc2)CC1 | -15.1% | 
COc1ccc(-c2nn(CC(=O)NC3CCCC3)c3c2cnc2ccc(F)cc23)cc1 | -9.67% | 
CSc1nc(-c2ccc(F)cc2)nc2c1Cc1c(CO)cnc(C)c1O2 | -15% | 
CCOc1ccc(/C=C(/C#N)c2nnc(N3CCOCC3)n2-c2ccccc2)cc1OC | -20.7% | 
Cc1cc(C)c(NC(=O)CSc2nc3nccnc3c(=O)n2CCc2c[nH]c3ccccc23)c(C)c1 | -1.32% | 
O=C(N/N=C/c1ccccn1)C12CC3CC(CC(C3)C1)C2 | 6.29% | 
Cn1c(SCC(=O)N2CCCc3ccccc32)ncc(C(=O)Nc2ccc(F)cc2)c1=O | 2.27% | 
CC(C)c1ccc2oc(-c3cc(NC(=O)c4cccs4)ccc3Cl)nc2c1 | -2.99% | 
Cc1ccc(Cn2ncc3c4sc(C)cc4n(C)c3c2=O)c(C)c1 | -15.8% | 
S=C(c1ccc(-c2ccccc2)o1)N1CCCCC1 |  | 20 µM (active)
Cc1ccc(OCCSc2nc(-c3cccs3)nc3cc(=O)[nH]n23)cc1Cl | -29.2% | 
COc1cc(OC)cc(C(=O)Nc2c(C(=O)Nc3ccc(F)cc3)oc3ccccc23)c1 | -2.65% | 
CCOC(=O)N1CCN(C(=O)C2CCN(Cc3ccc(OC)cc3OC)CC2)CC1 |  | 1 µM (active)
CC(C)(c1ccccc1)c1ccc(OCCN2CCCC2)cc1 |  | 20 µM (active)
O=C(CCS(=O)(=O)c1ccc(Br)cc1)NCCc1ccc(Cl)cc1 |  | 63.1 µM (active)
CCc1ccc(CNC(=O)C2CCN(c3nn4cc(-c5ccc(F)cc5)nc4s3)CC2)cc1 | 1.65% | 
